# Results: PubChem BioAssay AID588463 (National Center for Advancing Translational Sciences (NCATS), 2011)
# The campaign covered roughly 1,200 compounds. About 15 (1%) were called active. A call without a number means that no potency is given here. Not shown: some 7% with an inconclusive outcome. The call rests on the fitted dose curve; in most records, active means well fitted activation curve with a large enough effect; inconclusive means small, poorly fitted or top-dose-only effect; inactive means flat fitted curve, though single readings scatter. For the sample, actives were picked, then their nearest neighbours and some compounds at random.
# Molecular target: Beta-2 adrenergic receptor (Homo sapiens) (UniProt P07550)
# Sequence (P07550 whole entry, looked up): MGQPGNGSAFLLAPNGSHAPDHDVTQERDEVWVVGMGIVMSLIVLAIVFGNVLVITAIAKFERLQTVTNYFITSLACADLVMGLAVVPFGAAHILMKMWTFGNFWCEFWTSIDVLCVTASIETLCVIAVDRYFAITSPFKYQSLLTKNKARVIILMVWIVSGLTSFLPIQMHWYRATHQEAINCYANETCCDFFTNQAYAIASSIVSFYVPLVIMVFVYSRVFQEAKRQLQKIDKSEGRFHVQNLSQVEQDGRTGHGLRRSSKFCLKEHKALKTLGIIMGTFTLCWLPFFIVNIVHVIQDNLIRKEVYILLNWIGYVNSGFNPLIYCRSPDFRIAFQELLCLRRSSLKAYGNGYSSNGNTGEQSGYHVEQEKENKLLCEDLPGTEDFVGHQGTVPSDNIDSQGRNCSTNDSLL
# Experiment: qHTS assay of beta-arrestin-biased ligands of beta2-adrenergic receptor: Hit Validation
# Conditions: cell-based beta-arrestin recruitment to beta2AR; Potency: activation; series mostly up to 46.1 µM
# From the text: The concept of biased agonism is an emerging concept of molecular pharmacology which proposes that seven transmembrane receptors (7TMRs) or G protein-coupled receptors (GPCRs), exist in multiple signaling conformations and complexes and that ligands (either agonists or antagonists) can induce signaling biased responses for distinct signal transduction cascades.
# Furthermore, accumulating evidence over the last decade has drawn attention to a novel function of beta-arrestins as signal transducers that scaffold various signaling molecules upon activation of 7TMRs. […] This beta-arrestin-biased signaling presumably leads to distinct physiological outcomes from those by G protein activation.
# Additionally, the active receptor conformations which […] on this beta-arrestin signaling are likely different from those activating G protein signaling
# The goal of this screening project will be to discover and optimize novel beta-arrestin-biased ligands for beta2-AR signaling. A luminescent cell-based assay for beta2-AR-mediated agonism, known as the Tango assay, has been validated in which ligand binding of a recombinant beta2-AR and subsequent recruitment of a recombinant beta-arrestin lead to the release of the transcriptional activator tTA, which upregulates transcription of a tTA-responsive luciferase gene.
# NIH Molecular Libraries Probe Production Network [MLPCN]
# NIH Chemical Genomics Center [NCGC]
# PI: Bryan Roth (UNC) and Bob Lefkowitz (Duke)
# NCGC Assay Protocol Summary:
# Tango cells were dispensed into white, solid, tissue-culture-treated 1536-well plates at 1500 cells/well in DMEM, containing 1% fetal bovine serum (FBS). Then, 23 nL of compounds or DMSO were delivered to each well using a pin tool. Plates were incubated at 37 degrees C, 5% CO2 for 18 hr. Then 2.5 uL luminescent substrate mix (in-house prepared: 150 mM Tris-Cl, pH 7.6, 3 mM MgCl2, 1% Triton X-100, 5 mM DTT, 0.5 mM CoA, 0.15 mM ATP, 0.44 mM D-luciferin, final concentrations) was added to each well. Plates were then incubated for 15 minutes at room temperature, and subsequently measured on a ViewLux plate reader for luminescent signal using a clear filter with a 10 second exposure and 2x binning. The %Activity was determined from the corrected luminescence values.
# Concentration-response curves were fitted to the signals arising from the resulting luminescence. The concentration-effect curves were then classified based on curve quality (r2), response magnitude and degree of measured activity, and compounds were subsequently categorized based on their curve class.
# Keywords: biased agonism, beta2-AR, beta-arrestin, GPCR, 7TMR, Tango, luminescence, MLSMR, MLPCN, NIH Roadmap, qHTS, NCGC
# Potency means the concentration at half of the fitted maximal effect.
row,SMILES,Potency
1,CCc1ccc(CNc2ccc(O)cc2)cc1,inactive
2,Oc1c(CNc2ccccc2)cc(COCc2ccccc2)c2cccnc12,inactive
3,Cc1ccc(C2=NOC(C)(c3nnc(-c4ccc(F)cc4)o3)C2)cc1 (stereo not drawn),inactive
4,O=C(O)c1ccc(C2Nc3ccccc3C(=O)N2Cc2ccccc2)cc1 (stereo not drawn),inactive
5,COc1ccc(C(=O)C2CCCN(Cc3cnc(N4CCCC4)s3)C2)cc1OC (stereo not drawn),inactive
6,C/C(CS(=O)(=O)c1ccc(Cl)c(Cl)c1)=N/NC(N)=S,inactive
7,Cc1cc(/C=N/NC(N)=S)c(C)n1-c1ccc(Br)cc1,inactive
8,O=c1[nH]c2c(cnn2-c2ccc(Cl)cc2)c(=O)n1-c1cccc(Cl)c1,inactive
9,CCOC(=O)/C(C#N)=C/Nc1ccsc1C(=O)OC,inactive
10,Cc1nn(-c2ccccc2)c(C)c1/C=N/NC(=O)CSc1nnc(SCc2ccccc2Cl)s1,inactive
11,CCC(=O)Nc1cccc(-c2nnc(SCC(=O)c3ccccc3)n2C)c1,inactive
12,CC1=NN(C(N)=S)C(=O)C1N=Nc1ccc([N+](=O)[O-])cc1 (stereo not drawn),inactive
13,CC(C)(O)C(=O)NN(C(=O)c1ccccc1)c1ccc2ccccc2c1,inactive
14,CCOC(=O)C1=C(C)N(c2ccc(OC)cc2)C(=O)/C1=C\c1ccc(O)c(OCC)c1,inactive
15,COc1ccccc1-n1c2nc3ccccc3nc2c2c(=O)n(-c3cc(C)cc(C)c3)cnc21,inactive
16,O=C(N/N=C/c1ccc(-c2ccccc2[N+](=O)[O-])o1)[C@H]1C[C@@H]1c1ccccc1,inactive
17,COc1ccc2nc(NC(=S)N(C)C)sc2c1,inactive
18,CC(C)c1nnc(NC(=O)c2cnccn2)s1,inactive
19,CC(=O)c1ccc(N2CCN(C(=O)C3CCCN(S(=O)(=O)c4c(C)[nH]c(=O)[nH]c4=O)C3)CC2)cc1 (stereo not drawn),inactive
20,CN1CCN(c2ccc(C(F)(F)F)cc2NC(=O)c2ccco2)CC1,inactive
21,CCCCC(=O)NC(c1cccc([N+](=O)[O-])c1)c1c(OC(C)=O)ccc2ccccc12 (stereo not drawn),inactive
22,CN1CCN(C(c2cccnc2)c2ccc3cccnc3c2O)CC1 (stereo not drawn),inactive
23,CCOc1ccccc1C1C2CCCCC2(O)CCN1C(=O)c1cccs1 (stereo not drawn),inactive

row,SMILES,Potency
1,CCNC(=S)N/N=C/c1cccs1,inactive
2,CCCn1c(-c2ccc(F)cc2)n[nH]c1=S,inactive
3,CCOc1ccc(/C=N/NC(=O)Cc2csc(Nc3cccc(C(F)(F)F)c3)n2)c(OCC)c1,inactive
4,CCCC(=O)NC(c1ccccc1OC)c1ccc2cccnc2c1O (stereo not drawn),inactive
5,CN(Cc1ccccc1)C(=O)CN1C(=O)c2ccccc2C1=O,inactive
6,CCC(Sc1nc2ccsc2c(=O)n1-c1ccc(Cl)c(C)c1)C(=O)NCc1ccco1 (stereo not drawn),inactive
7,CC(=O)c1sc(Nc2nc3ccc(F)cc3s2)nc1C,inactive
8,C=C(C)c1cccc(C(C)(C)NC(=O)NC(c2ccccc2)c2ccc(OC)cc2)c1 (stereo not drawn),inactive
9,CCN1C(=O)C(CC(=O)Nc2ccc(OC)cc2)N(CCN2CCOCC2)C1=S (stereo not drawn),inactive
10,COc1ccc(/C=N/OC/C(O)=C(\C#N)c2nc3ccccc3[nH]2)cc1OC,inactive
11,Cc1noc(/C=C/c2ccco2)c1S(=O)(=O)N1CCC(C(=O)N2CCc3ccccc3C2)CC1,inactive
12,COc1ccccc1CN1C[C@@H]2C[C@@H](c3ccc4nsnc4c3)N3CCC[C@@]23C1=O,inactive
13,CCOc1cccc(N)c1,inactive
14,Cc1cccc(N=C2NC(=O)/C(=C/c3cccs3)S2)c1,inactive
15,Cc1ccc(S(=O)(=O)Nc2cccnc2)cc1,inactive
16,Cc1ccc2c(c1)C(=O)N1[C@H]3c4ccccc4OC[C@@H]3[C@H](c3ccccc3)[C@]1(C)C(=O)N2,inactive
17,O=C(NC(=S)N1CCCCCC1)c1ccccc1Cl,inactive
18,CC(C)NS(=O)(=O)c1ccc(NC(=O)C(C)Oc2ccc(C(=O)c3ccccc3)cc2)cc1 (stereo not drawn),inactive
19,CCCCCC1CCC(c2n[nH]c(=S)n2C)CC1 (stereo not drawn),inactive
20,CC(=O)/C(=N\Nc1ccc(Cl)cc1Cl)Sc1cccc2cccnc12,inactive
21,C/C(=N\NC(=S)NCCc1ccccc1)c1ccc(Cl)cc1Cl,inactive
22,COc1ccc2c(c1)c(=O)c(C(=O)c1ccccc1)cn2Cc1ccc(C)cc1,inactive
23,CCOC(=O)C(Sc1cc(-c2ccccc2)nc2ncnn12)C(C)=O (stereo not drawn),inactive

row,SMILES,Potency
1,CCCCn1c(Cc2ccccc2)n[nH]c1=S,inactive
2,Cc1ccc(/C=C/C(=O)c2ccccc(=O)c2O)c(C)c1,inactive
3,CCN(CC)CCC(=O)N1c2ccccc2Sc2ccc(NC(=O)OC)cc21,inactive
4,CCCn1c(Nc2nc3ccccc3n2C)nc2ccccc21,inactive
5,Cc1c(C(=O)OC2CCC(C)CC2)[nH]c2c1C(=O)CCC2 (stereo not drawn),inactive
6,CCN1CCN(C(=S)NC(=O)c2cccc(Br)c2)CC1,inactive
7,CN(C)NC(=S)Nc1ccc(Cl)cc1,inactive
8,CCOC(=O)N1CCN(Cc2c(F)cccc2F)CC1,inactive
9,CCNC(=S)NNc1nncc2ccccc12,inactive
10,O=C(O)CCC(=O)N1N=C(c2ccccc2)CC1c1ccc2nccnc2c1 (stereo not drawn),inactive
11,NC(=S)n1[nH]c(-c2ccc([N+](=O)[O-])cc2)c(N=Nc2cccc([N+](=O)[O-])c2)c1=O,inactive
12,CN1CCN(C(=S)NC(=O)c2ccc(Br)cc2)CC1,inactive
13,Cc1oc(-c2ccccc2Cl)nc1CN1CCCCC1c1cccnc1 (stereo not drawn),inactive
14,CC(=O)Nc1nonc1NC(=O)CSc1nc2ccccc2o1,inactive
15,CC1S/C(=N/N=C2CCCCC2)NC1=O (stereo not drawn),inactive
16,FC(F)(F)c1nc2ccccc2nc1N/N=C\c1ccccc1,inactive
17,CCc1n[nH]c(=S)n1/N=C/c1ccc(N(CC)CC)cc1,inactive
18,Fc1ccccc1NC(=S)Nn1cnnc1,inactive
19,COc1ccc(-c2cn3cccnc3n2)cc1F,inactive
20,Cc1ccc(CN2CCSCC2)c(C)c1,inactive
21,S=C(N/N=C/c1ccco1)NC1CC2CCC1C2 (stereo not drawn),inactive
22,COc1ccc(N/C=C/C(=O)C(F)(F)F)cc1,inactive
23,Cc1cc(C)n(-c2nc(NC(C)C)nc(NC(C)C)n2)n1,inactive

row,SMILES,Potency
1,O=C(CNCc1ccccc1Cl)Nc1ccc2c(c1)OCCO2,inactive
2,O=C(OCC1CC(c2ccccc2)=NO1)c1ccco1 (stereo not drawn),inactive
3,CCOC(=O)C1=C(C)N=c2s/c(=C3/C(=O)Nc4ccccc43)c(=O)n2C1c1ccc(C)cc1 (stereo not drawn),inactive
4,Cc1nc(COC(=O)c2ccc(S(=O)(=O)N3CCCC3)cc2)cs1,inactive
5,Cc1ccc(S(=O)(=O)N(CC(=O)N/N=C/c2ccco2)c2cc(Cl)cc(Cl)c2)cc1,inactive
6,CC(c1ccccc1)n1c(-c2ccc(C(C)(C)C)cc2)n[nH]c1=S (stereo not drawn),inactive
7,CC1CCCN(C(=O)Cn2nnc(-c3ccc(F)cc3)n2)C1 (stereo not drawn),inactive
8,COC(=O)C1=C(C)NC(=S)NC1c1ccc(-c2cc(Cl)ccc2Cl)o1 (stereo not drawn),inactive
9,Cc1cccc(-n2ncc3c(Nc4c(C)n(C)n(-c5ccccc5)c4=O)ncnc32)c1,inactive
10,COC(=O)CSc1ccc2nnc(-c3ccc(OC)c(OC)c3)n2n1,inactive
11,O=C(Oc1c(CN2CCOCC2)cc(Cl)c2cccnc12)c1ccccc1Br,inactive
12,CNC(=S)N/N=C/c1c(C)cccc1Cl,inactive
13,S=C(N/N=C/c1ccc(Cl)c(Cl)c1)Nc1ccccc1Cl,inactive
14,COc1ccc(C2CC(c3ccccc3)=NN2C(=O)COC(=O)c2cccc(N)c2)cc1 (stereo not drawn),inactive
15,COc1cccc(NC(=S)N/N=C2\CC(C)(C)Oc3ccc(O)cc32)c1,inactive
16,COc1ccc(-c2c(-c3ccccc3)c(C(=O)C(=O)NCCCN(C)C)n3ccc4cc(OC)c(OC)cc4c23)cc1OC,inactive
17,O=C(c1cccs1)N1N=C(c2ccccc2)CC1c1ccc(O)cc1 (stereo not drawn),inactive
18,Cc1cccc(NC(=S)N=Nc2c(O)n(CN3CCOCC3)c3ccccc23)c1C,inactive
19,O=C(NCCN1CCOCC1)c1ccccc1Cl,inactive
20,Cc1nnc(NC(=O)c2ccc3ccccc3c2)o1,inactive
21,O=[N+]([O-])c1ccc(/C=C2\CCC(C3=CCCC3)=C2N2CCOCC2)cc1,inactive
22,O=c1ccc(S(=O)(=O)N2CCCC2)c[nH]1,inactive
23,COc1ccc(OC)c(NC(=O)Cn2c(CCC(=O)O)ccc2-c2ccccc2)c1,inactive

row,SMILES,Potency
1,COc1cc(-c2nc(-c3ccccc3)c(-c3cc([N+](=O)[O-])ccc3C)[nH]2)cc(OC)c1OC,inactive
2,COC(=O)c1cc(Br)c(=O)n(CCc2ccc(O)cc2)c1,inactive
3,FC(F)(F)c1cnc(N2CCSCC2)c(Cl)c1,inactive
4,CCCCOc1ccc(NC(=O)CSc2cccc3cccnc23)cc1,inactive
5,CCN(CC)C(=O)[C@H]1C[C@H](CC(=O)NCc2cccc(C(F)(F)F)c2)C(=O)N2CCc3c([nH]c4cc(-c5ccco5)ccc34)[C@]12C,inactive
6,CCC1CCCCN1CC(=O)Nc1cc(C)nn1-c1nc(C)cc(C)n1 (stereo not drawn),inactive
7,CC(=O)N(c1ccccc1)C(C)c1nc(C#N)c(C#N)nc1C (stereo not drawn),inactive
8,O=C(N/N=C/c1cccs1)c1cncc(Br)c1,inactive
9,Cc1cccc(NC(=S)NC(=O)c2cccs2)n1,inactive
10,CNc1cc(C)nc(-n2nc(C)cc2C)n1,inactive
11,Cc1ccc(N=C2NC(=O)/C(=C/C=C/c3ccco3)S2)cc1,inactive
12,O=C1NC(c2ccc(-c3ccccc3[N+](=O)[O-])o2)C(C(=O)c2ccc(F)cc2)C(O)(C(F)(F)F)N1 (stereo not drawn),inactive
13,CCOc1ccc(/C=N/NC(=S)NC2CC3CCC2C3)cc1 (stereo not drawn),inactive
14,Clc1cccc(Cl)c1C1Nc2cccc3cccc(c23)N1,inactive
15,COc1ccc(NC(=S)NC(=O)c2ccc(Br)o2)cc1,inactive
16,CCC(NC(C)C)C(O)c1ccc(O)c2[nH]c(=O)ccc12 (stereo not drawn),0.0164 µM (active)
17,S=c1nc2ccccc2c2nc(-c3ccccc3)[nH]n12,inactive
18,S=C(NCc1ccccn1)Nc1ccc(Cl)c(Cl)c1,inactive
19,CCCNC(=O)CN(c1ccccc1)S(=O)(=O)c1ccc(OC)c(OC)c1,inactive
20,O=C(Nc1cnccn1)c1ccc(Cl)cc1,inactive
21,CCN(CC)CCCNC(=O)CCC(=O)NNc1nc2ccccc2c2nc(C)nn12,inactive
